Out of some 39,000 compounds screened, about 3,300 (8.5%) were called active. This is one part of a sample in which actives are shown more often than they occur.
Each compound was assayed on HepG2 (assay: cytotoxicity call (relative viability < 0.9)). Details: 10 µM.

Question: Which cytotoxicity call does the source give for `C[C@@H]1CN([C@@H](C)CO)C(=O)c2cc(NC(=O)Nc3ccc(C(F)(F)F)cc3)ccc2O[C@@H]1CN(C)C(=O)NC1CCCCC1` here?
Answer: active

Question: With `CC=Cc1ccc2n(c1=O)C[C@@H]1[C@@H](CO)[C@H](C(=O)NCCc3cn(C)cn3)N(C(=O)CC)[C@H]21` as the compound, how does the cytotoxicity call read?
Answer: inactive

Question: `C[C@@H]1CCCCO[C@H](CN(C)Cc2ccccc2)[C@@H](C)CN([C@@H](C)CO)C(=O)c2cc(NC(=O)Nc3ccc4c(c3)OCO4)ccc2O1` was tested. Which cytotoxicity call did it give?
Answer: inactive

Question: How did the cytotoxicity call turn out when `Cc1ccc(S(=O)(=O)N(C)C[C@@H]2Oc3ccc(NS(=O)(=O)c4cn(C)cn4)cc3C(=O)N([C@@H](C)CO)C[C@H]2C)cc1` was run?
Answer: inactive

Question: With `C[C@@H]1CN([C@@H](C)CO)C(=O)c2c(c3ccccc3n2C)-c2ccccc2CO[C@@H]1CN(C)Cc1cccc(C(=O)O)c1` as the compound, how does the cytotoxicity call read?
Answer: inactive

Question: How did the cytotoxicity call turn out when `CC(C)N1CC[C@@H](CNCc2ccc(Oc3ccccc3)cc2)Oc2c(NC(=O)c3ccncc3)cccc2C1=O` was run?
Answer: inactive

Question: With `Cc1ccc(S(=O)(=O)Nc2ccc3c(c2)C(=O)N([C@@H](C)CO)C[C@@H](C)[C@H](CN(C)C(=O)c2ccccc2)OCCCC[C@H](C)O3)cc1` as the compound, how does the cytotoxicity call read?
Answer: inactive

Question: `C[C@@H]1CN([C@H](C)CO)C(=O)Cc2cc(NC(=O)C3CCCCC3)ccc2O[C@H]1CN(C)Cc1ccc(-c2ccccc2)cc1` was tested. Which cytotoxicity call did it give?
Answer: inactive

Question: Which cytotoxicity call does the source give for `Cc1ccc(S[C@H](C)C(=O)c2ccc(C)c(Cl)c2)cc1` here?
Answer: inactive

Question: `O=C(CN1CCOCC1)NCC[C@@H]1CC[C@@H](NC(=O)Nc2ccccc2)[C@H](CO)O1` was tested. Which cytotoxicity call did it give?
Answer: inactive

Question: Which cytotoxicity call does the source give for `COc1ccc(S(=O)(=O)N(C)C[C@@H]2Oc3c(NC(=O)Nc4cccc5ccccc45)cccc3C(=O)N(C(C)C)C[C@H]2C)cc1` here?
Answer: inactive

Question: Which cytotoxicity call does the source give for `C[C@@H]1CN([C@@H](C)CO)C(=O)c2cc(NC(=O)Nc3ccc(F)cc3)ccc2O[C@@H]1CN(C)Cc1ccc(Oc2ccccc2)cc1` here?
Answer: active

Question: For `C[C@H]1CCCCO[C@@H](CN(C)S(=O)(=O)c2ccc(Cl)cc2)[C@@H](C)CN([C@@H](C)CO)C(=O)c2cc(NS(=O)(=O)c3ccc(F)cc3)ccc2O1`, which cytotoxicity call is on record?
Answer: inactive

Question: Which cytotoxicity call does the source give for `C[C@H]1CN([C@@H](C)CO)C(=O)c2cccc(NC(=O)Nc3ccc(F)cc3)c2O[C@@H]1CN(C)Cc1ccc(-c2ccccc2)cc1` here?
Answer: inactive

Question: For `COc1ccccc1C#Cc1cnc2c(c1)C(=O)N([C@H](C)CO)C[C@@H](C)[C@H](CN(C)S(=O)(=O)c1cn(C)cn1)O2`, which cytotoxicity call is on record?
Answer: active

Question: With `C[C@@H]1CCCCO[C@H](CN(C)C(=O)Cc2ccccc2)[C@@H](C)CN([C@@H](C)CO)C(=O)c2cc(NC(=O)Nc3ccc(F)cc3)ccc2O1` as the compound, how does the cytotoxicity call read?
Answer: inactive

Question: `C[C@H]1CCCCO[C@@H](CN(C)Cc2ccc(C(F)(F)F)cc2)[C@@H](C)CN([C@@H](C)CO)C(=O)c2cc(NS(=O)(=O)c3cccs3)ccc2O1` was tested. Which cytotoxicity call did it give?
Answer: inactive

Question: With `Nc1ccc(S(=O)(=O)c2ccc(N)cc2)cc1` as the compound, how does the cytotoxicity call read?
Answer: inactive

Question: With `C[C@@H]1CN([C@H](C)CO)C(=O)c2cc(NS(=O)(=O)c3ccccc3)ccc2O[C@@H]1CN(C)Cc1ccc(Oc2ccccc2)cc1` as the compound, how does the cytotoxicity call read?
Answer: active

Question: `C[C@H]1CN([C@@H](C)CO)C(=O)c2cc(C#CCN(C)C)cnc2O[C@H]1CN(C)C(=O)c1cnccn1` was tested. Which cytotoxicity call did it give?
Answer: inactive

Question: With `COc1ccc2c3c(n(c2c1)C)[C@@H](CO)N(Cc1cc(cc(c1)OC)OC)C[C@]13CN(C1)C(=O)CN1CCOCC1` as the compound, how does the cytotoxicity call read?
Answer: inactive

Question: For `COc1nc(C#N)nc(N2CCCCC2)n1`, which cytotoxicity call is on record?
Answer: inactive

Question: How did the cytotoxicity call turn out when `COCC#Cc1ccc2c(c1)O[C@H](CN(C)C(=O)C1CCCCC1)[C@H](C)CN([C@@H](C)CO)S2(=O)=O` was run?
Answer: inactive

Question: With `Cc1ccc(S(=O)(=O)Nc2cccc3c2O[C@@H](CN(C)S(=O)(=O)c2ccc(F)cc2)[C@@H](C)CN([C@H](C)CO)C3=O)cc1` as the compound, how does the cytotoxicity call read?
Answer: inactive

Question: With `C[C@@H]1CN([C@@H](C)CO)C(=O)Cc2cc(NC(=O)Nc3cccc4ccccc34)ccc2O[C@@H]1CN(C)CC1CCCCC1` as the compound, how does the cytotoxicity call read?
Answer: active

Question: For `COc1ccc(NC(=O)Nc2ccc3c(c2)C(=O)N([C@H](C)CO)C[C@@H](C)[C@H](CN(C)Cc2ccc(C(F)(F)F)cc2)O3)cc1`, which cytotoxicity call is on record?
Answer: active

Question: With `C[C@@H]1CN([C@H](C)CO)C(=O)c2cc(NC(=O)NC3CCCCC3)ccc2O[C@@H](C)CCCCO[C@@H]1CN(C)C(=O)Nc1ccc(F)cc1` as the compound, how does the cytotoxicity call read?
Answer: inactive

Question: How did the cytotoxicity call turn out when `O=C(N[C@H](c1ccc(F)cc1)c1ccc2ccccc2n1)C1CCN(Cc2ccc(Oc3ccccc3)cc2)CC1` was run?
Answer: active

Question: How did the cytotoxicity call turn out when `COc1ccc(CN(C)C[C@H]2Oc3ccc(NC(=O)Nc4cccc5ccccc45)cc3C(=O)N([C@@H](C)CO)C[C@H]2C)cc1` was run?
Answer: inactive

Question: For `Cc1noc(C)c1NC(=O)Nc1ccc2c(c1)C(=O)N([C@H](C)CO)C[C@H](C)[C@H](CN(C)Cc1ccc(C(F)(F)F)cc1)O2`, which cytotoxicity call is on record?
Answer: inactive

Question: Which cytotoxicity call does the source give for `CNC(=O)C(=O)NCCc1c[nH]c2ccccc12` here?
Answer: inactive

Question: For `CC(C)C#Cc1cnc2c(c1)C(=O)N([C@@H](C)CO)C[C@@H](C)[C@@H](CN(C)C(=O)c1ccc3c(c1)OCO3)O2`, which cytotoxicity call is on record?
Answer: inactive

Question: `Cc1ccc(S(=O)(=O)Nc2ccc3c(c2)C(=O)N([C@H](C)CO)C[C@H](C)[C@H](CN(C)C(=O)Cc2ccccc2)OCCCC[C@H](C)O3)cc1` was tested. Which cytotoxicity call did it give?
Answer: inactive

Question: For `C[C@@H]1CN([C@H](C)CO)C(=O)c2cc(NC(=O)Nc3ccc(C(F)(F)F)cc3)ccc2O[C@@H](C)CCCCO[C@H]1CN(C)Cc1ccccc1`, which cytotoxicity call is on record?
Answer: active

Question: With `Nc1nnc(-c2ccno2)o1` as the compound, how does the cytotoxicity call read?
Answer: inactive

Question: How did the cytotoxicity call turn out when `C[C@@H]1CCCCO[C@@H](CN(C)C(=O)CCC(F)(F)F)[C@H](C)CN([C@@H](C)CO)C(=O)c2cc(NC(=O)Cc3ccccc3)ccc2O1` was run?
Answer: inactive

Question: With `C[C@H](NC(=O)C[C@H]1C[C@H]2c3cc(NC(=O)Nc4ccc(C(F)(F)F)cc4)ccc3O[C@H]2[C@@H](CO)O1)c1ccccc1` as the compound, how does the cytotoxicity call read?
Answer: inactive

Question: Which cytotoxicity call does the source give for `C[C@H](CO)N1C[C@H](C)[C@@H](CN(C)C)OCCCC[C@H](C)Oc2ccc(NC(=O)Nc3cccc4ccccc34)cc2C1=O` here?
Answer: inactive

Question: How did the cytotoxicity call turn out when `COc1ccc(-c2ccccn2)cc1` was run?
Answer: inactive

Question: How did the cytotoxicity call turn out when `C[C@H]1CCCCO[C@@H](CN(C)Cc2ccc(C(F)(F)F)cc2)[C@@H](C)CN([C@@H](C)CO)C(=O)c2cc(NS(=O)(=O)c3ccc(Cl)cc3)ccc2O1` was run?
Answer: inactive

Question: How did the cytotoxicity call turn out when `C[C@@H]1CN([C@@H](C)CO)C(=O)Cc2cc(NC(=O)Nc3ccc(F)cc3)ccc2O[C@H]1CN(C)Cc1ccc(C(F)(F)F)cc1` was run?
Answer: active

Question: For `C=CCOC(=O)[C@H]1[C@@H]2C(=O)O[C@@H](c3ccccc3)[C@@H](c3ccccc3)N2[C@@H](c2ccc(OCCOC(=O)[C@H]3C[C@H]4C(=O)NCC(=O)N4[C@H]3c3cccc(OCCO)c3)cc2)[C@]12C(=O)Nc1ccc(I)cc12`, which cytotoxicity call is on record?
Answer: inactive

Question: `C[N+](C)(C)CCCCNC(=O)[C@H]1C[C@H]2C(=O)N3CCC[C@H]3C(=O)N2[C@H]1c1cccc(OCCO)c1` was tested. Which cytotoxicity call did it give?
Answer: active

Question: Which cytotoxicity call does the source give for `Brc1ccc2nc(N3CCCN(Cc4ccccc4)CC3)nc(NC3CCN(Cc4ccccc4)CC3)c2c1` here?
Answer: active

Question: How did the cytotoxicity call turn out when `COc1cc(C2c3cc4c(cc3C(OC3OC5COC(C)OC5C(O)C3O)C3COC(=O)C23)OCO4)cc(OC)c1O` (stereo unspecified) was run?
Answer: inactive

Question: For `CC/N=C1\S[C@@H](CC(=O)NC)C(=O)N1CC`, which cytotoxicity call is on record?
Answer: inactive

Question: `C[C@H]1CCCCO[C@@H](CN(C)C)[C@@H](C)CN([C@@H](C)CO)C(=O)c2cc(NC(=O)CCCN(C)C)ccc2O1` was tested. Which cytotoxicity call did it give?
Answer: inactive

Question: Which cytotoxicity call does the source give for `CCNC(=O)C[C@@H]1CC[C@@H]2[C@H](COC[C@H](O)CN2S(=O)(=O)c2ccc(Oc3ccccc3)cc2)O1` here?
Answer: inactive

Question: For `C[C@@H]1CN([C@H](C)CO)C(=O)Cc2cc(NC(=O)Nc3cccc4ccccc34)ccc2O[C@H]1CN(C)CC1CCCCC1`, which cytotoxicity call is on record?
Answer: inactive

Question: How did the cytotoxicity call turn out when `COc1cccc(C(=O)Nc2ccc3c(c2)C(=O)N(C)[C@@H]2CC[C@@H](CC(=O)NCC(F)(F)F)O[C@H]2CO3)c1` was run?
Answer: inactive

Question: `COc1ccc(-c2cnc3c(c2)C(=O)N([C@H](C)CO)C[C@@H](C)[C@H](CN(C)C(=O)C2CCOCC2)O3)cc1` was tested. Which cytotoxicity call did it give?
Answer: inactive

Question: How did the cytotoxicity call turn out when `CO[C@H]1CN(C)C(=O)c2ccc(NC(=O)NC(C)C)cc2OC[C@H](C)N(Cc2ccc(-c3ccccn3)cc2)C[C@@H]1C` was run?
Answer: inactive

Question: How did the cytotoxicity call turn out when `COc1ccc(NC(=O)Nc2ccc3c(c2)C(=O)N([C@H](C)CO)C[C@H](C)[C@@H](CN(C)Cc2ccccc2)OCCCC[C@H](C)O3)cc1` was run?
Answer: inactive

Question: How did the cytotoxicity call turn out when `C[C@@H]1CN([C@H](C)CO)C(=O)c2cc(NC(=O)Cc3cn(C)c4ccccc34)ccc2O[C@H]1CN(C)Cc1ccc(Cl)c(Cl)c1` was run?
Answer: inactive

Question: For `C[C@@H]1CN([C@H](C)CO)C(=O)Cc2cc(NS(=O)(=O)c3ccc(Cl)cc3)ccc2O[C@@H]1CN(C)Cc1ccc(Cl)c(Cl)c1`, which cytotoxicity call is on record?
Answer: active

Question: For `COCC(=O)N1C[C@H](C)[C@H](OC)CN(C)C(=O)c2ccc(NC(=O)c3ccc(OC)cc3)cc2OC[C@H]1C`, which cytotoxicity call is on record?
Answer: inactive

Question: For `C[C@H](CO)N1C[C@H](C)[C@@H](CN(C)Cc2ccc(-c3ccccc3)cc2)Oc2ccc(NC(=O)Nc3ccccc3)cc2C1=O`, which cytotoxicity call is on record?
Answer: active

Question: For `C[C@@H]1CN([C@H](C)CO)C(=O)c2cc(NC(=O)Nc3ccc4c(c3)OCO4)ccc2O[C@@H](C)CCCCO[C@@H]1CN(C)Cc1ccc2c(c1)OCO2`, which cytotoxicity call is on record?
Answer: active

Question: Which cytotoxicity call does the source give for `COc1ccc(-c2cc(=O)c3c(O)cc(O[C@@H]4O[C@H](CO)[C@@H](O)[C@H](O)[C@H]4O[C@@H]4O[C@H](COC(C)=O)[C@@H](O)[C@@H](O)[C@H]4O)c(O)c3o2)cc1` here?
Answer: inactive

Question: For `COC(=O)C1=C(C)NC(C)=C(C(=O)OCCN2CCN(C(c3ccccc3)c3ccccc3)CC2)C1c1cccc([N+](=O)[O-])c1` (stereo unspecified), which cytotoxicity call is on record?
Answer: active

Question: For `COCC(=O)N1C[C@H](C)[C@@H](OC)CN(C)C(=O)c2cc(NC(=O)c3cc(C)on3)ccc2OC[C@H]1C`, which cytotoxicity call is on record?
Answer: inactive

Question: With `C[C@H]1CN([C@@H](C)CO)C(=O)c2cc(NC(=O)Nc3ccc(C(F)(F)F)cc3)ccc2O[C@H]1CN(C)C(=O)Nc1ccc(F)cc1` as the compound, how does the cytotoxicity call read?
Answer: inactive

Question: With `C[C@H](CO)N1C[C@H](C)[C@H](CN(C)Cc2ccc(-c3ccccc3)cc2)Oc2ccc(NC(=O)Cc3ccccc3)cc2C1=O` as the compound, how does the cytotoxicity call read?
Answer: active

— the antibiotic and cytotoxicity screens of Wong et al. (2023)
